{
  "source": "the OligoGym collection",
  "data": [
    {"target": "CEP55", "test": "pooled miR-30 sensor sort-seq; sequence = guide strand", "details": "shRNA", "values": [
      {"sequence": "TTAACAATTTTAGCTAAGCAGA", "sensor-assay potency score (higher = more potent)": -1.37},
      {"sequence": "TAAATTGTGAACTTCTTTTTGG", "sensor-assay potency score (higher = more potent)": -0.104},
      {"sequence": "TAACCCATTAGCAATAACCTGA", "sensor-assay potency score (higher = more potent)": -0.42},
      {"sequence": "TTGATAAGCATTCTTCTCCTTC", "sensor-assay potency score (higher = more potent)": 0.207},
      {"sequence": "TAGTAGTCTCAGTAGACGCTGC", "sensor-assay potency score (higher = more potent)": -0.26}
    ]},
    {"target": "CETN1", "test": "pooled miR-30 sensor sort-seq; sequence = guide strand", "details": "shRNA", "values": [
      {"sequence": "TTCGTCGATCATCTCCTGCAGC", "sensor-assay potency score (higher = more potent)": -0.572},
      {"sequence": "AGCTTCGTCGATCATCTCCTGC", "sensor-assay potency score (higher = more potent)": -1.15},
      {"sequence": "TTTCTCTTTTGGCCGGTGGAGG", "sensor-assay potency score (higher = more potent)": -1.52},
      {"sequence": "TTAGGTGCCACCTTTCTCTTTT", "sensor-assay potency score (higher = more potent)": 0.187},
      {"sequence": "TTCAGGATTTCTTCTTTGGTGT", "sensor-assay potency score (higher = more potent)": -0.547},
      {"sequence": "TTTGGTGTCCTTCTCGGACATC", "sensor-assay potency score (higher = more potent)": -1.04},
      {"sequence": "TTCCCGAACTTCTTGCTTCTGA", "sensor-assay potency score (higher = more potent)": 0.00399},
      {"sequence": "TTGCTTCTGATCCTCAGTGAGC", "sensor-assay potency score (higher = more potent)": -1.03},
      {"sequence": "TTCTTCTTTGGTGTCCTTCTCG", "sensor-assay potency score (higher = more potent)": 0.166},
      {"sequence": "TTTTTGAACGAGATCTTCCCGG", "sensor-assay potency score (higher = more potent)": 0.117},
      {"sequence": "TTCGCGTCGATGGTCCCACTTC", "sensor-assay potency score (higher = more potent)": -0.957},
      {"sequence": "TTGAAGCTGATCTTCCCCGTGC", "sensor-assay potency score (higher = more potent)": 0.267},
      {"sequence": "TTTTGAACGAGATCTTCCCGGT", "sensor-assay potency score (higher = more potent)": 0.317},
      {"sequence": "TATTGAACTAGAGATATGGAAA", "sensor-assay potency score (higher = more potent)": -1.01},
      {"sequence": "TAGATCTAGACAAATTATGGGG", "sensor-assay potency score (higher = more potent)": -0.0246},
      {"sequence": "ATCCCGATCAGCTTCGTCGATC", "sensor-assay potency score (higher = more potent)": -1.43},
      {"sequence": "AACTTCTTGCTTCTGATCCTCA", "sensor-assay potency score (higher = more potent)": -0.468},
      {"sequence": "TCTTGCTTCTGATCCTCAGTGA", "sensor-assay potency score (higher = more potent)": 0.681},
      {"sequence": "TCATCGTCATCAAAGAGCCTGA", "sensor-assay potency score (higher = more potent)": -0.321},
      {"sequence": "ATTGAAGCTGATCTTCCCCGTG", "sensor-assay potency score (higher = more potent)": -0.49},
      {"sequence": "TCTTCTTTGGTGTCCTTCTCGG", "sensor-assay potency score (higher = more potent)": -0.36},
      {"sequence": "ATCAGCTTCGTCGATCATCTCC", "sensor-assay potency score (higher = more potent)": -0.374},
      {"sequence": "TTCTCGGACATCTTCTGCGTCA", "sensor-assay potency score (higher = more potent)": -0.598},
      {"sequence": "TCATTGAAGCTGATCTTCCCCG", "sensor-assay potency score (higher = more potent)": -0.662}
    ]},
    {"target": "CFHR1", "test": "pooled miR-30 sensor sort-seq; sequence = guide strand", "details": "shRNA", "values": [
      {"sequence": "TTTACACACAAATTCAGCTGAT", "sensor-assay potency score (higher = more potent)": 0.481},
      {"sequence": "TTACACACAAATTCAGCTGATT", "sensor-assay potency score (higher = more potent)": -0.226},
      {"sequence": "TTGCACAGTATCACCTTCCAGA", "sensor-assay potency score (higher = more potent)": -0.325},
      {"sequence": "TGAAATTAAGAACTGATTTAAT", "sensor-assay potency score (higher = more potent)": -1.22},
      {"sequence": "TAATTTGCACAGTATCACCTTC", "sensor-assay potency score (higher = more potent)": 0.283},
      {"sequence": "TCTGTCTCGACAGTATATGAGC", "sensor-assay potency score (higher = more potent)": -1.41},
      {"sequence": "TATATGAGCATTTTGTACTGTG", "sensor-assay potency score (higher = more potent)": 0.209},
      {"sequence": "TTAAGAACTGATTTAATACTAA", "sensor-assay potency score (higher = more potent)": -0.326},
      {"sequence": "TACTCATCTGTCTCGACAGTAT", "sensor-assay potency score (higher = more potent)": -0.805},
      {"sequence": "TTTCCCGTAGAATCTTTGCATT", "sensor-assay potency score (higher = more potent)": -1.19}
    ]}
  ]
}
